# Most compounds without a hit are left out; they make up all but 9.4% or so of the library.
# FLuc counter: counter-screen for miR-21 project: firefly luciferase inhibitors or activators; Potency, µM (doses to about 57.5 µM), for inactives: at the top dose activity change, negative = inhibition, most hits filed as inhibitors; AID 588342; P08659; actives 6.9% (n = 360,000); purified FLuc, Km substrates, luminescence inhibition;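 also: plate controls were vehicle for no effect and reference inhibitor for full effect; nearly all actives have a fitted effect of over 55% in size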
# Target sequence (P08659 whole entry, looked up): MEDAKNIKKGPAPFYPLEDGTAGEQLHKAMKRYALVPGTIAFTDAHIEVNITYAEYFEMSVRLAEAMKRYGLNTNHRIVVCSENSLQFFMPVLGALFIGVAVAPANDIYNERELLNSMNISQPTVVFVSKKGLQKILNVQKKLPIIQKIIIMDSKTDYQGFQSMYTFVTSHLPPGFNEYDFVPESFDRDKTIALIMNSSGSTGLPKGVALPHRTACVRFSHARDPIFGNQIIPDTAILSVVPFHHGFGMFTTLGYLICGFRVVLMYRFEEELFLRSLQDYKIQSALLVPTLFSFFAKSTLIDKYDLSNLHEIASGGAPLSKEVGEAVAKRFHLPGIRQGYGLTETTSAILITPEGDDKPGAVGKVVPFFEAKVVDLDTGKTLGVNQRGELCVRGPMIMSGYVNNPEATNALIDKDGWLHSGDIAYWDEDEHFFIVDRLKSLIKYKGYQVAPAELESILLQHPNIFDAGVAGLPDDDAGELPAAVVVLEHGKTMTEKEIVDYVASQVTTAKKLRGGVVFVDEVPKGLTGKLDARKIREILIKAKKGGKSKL
#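 Purified P. pyralis luciferase (10nM final) with 10uM D-luciferin and 10uM ATP (Km levels) in 50mM Tris acetate pH 7.5, 10mM Mg acetate, 0.01% Tween-20, 0.05% BSA; qHTS 6-point titration, ~60 µM downward; luminescence read.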
# Rab9 promoter act: activators of Rab9 promoter | Potency, µM (highest dose often 9.22 µM), for the others: top-dose activation, negative = inhibition, most hits filed as activators | actives 2.8% (n = 320,000) | Huh7 Rab9 promoter-luciferase reporter, luminescence, 24 h; also: % of control where 0% means no effect; nearly all actives have a fitted effect of over 60% in size
#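 Luminescence read-out: Huh7 cells stably expressing Rab9-luciferase, treated 24 h with compound at 37 °C, then lysed with luciferase reagent for 10 min at ambient before reading.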
# NPC1 prom act: activates the NPC1 promoter | actives 2.4% (n = 320,000) | AID 485313 | Huh7 NPC1 promoter luciferase reporter, 24 h | Potency, µM (titrated, usually from 9.22 µM), inactives show top-dose activation, hits mostly activators; also: % of control where 0% means no effect; nearly all actives have a fitted effect of over 60% in size
#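 Quantitative HTS used a cell-based reporter: Huh7 cells stably bearing the NPC1 promoter upstream of luciferase were treated with compounds for 24 h, and promoter activation was read as luminescence.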
# SMN2 splice up: enhancers of SMN2 splice variant expression; AID 1458; HEK293 SMN2-luciferase splicing reporter, luminescence, 30-36 h; actives 2.8% (n = 210,000); Potency, µM (doses to about 46.1 µM), without a hit: at the top dose activity change, positive = activation, hits mostly activators; also: % of control where 0% means no effect; nearly all actives have a fitted effect of over 55% in size
#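 HEK293 cells carry an SMN2 […]–luciferase reporter in which exon 7 inclusion puts luciferase in frame. Cells were plated 10-12 h before compound addition, then incubated 30-36 h at 37C. ONE-Glo luminescence was read; sodium butyrate at 4.5 mM final served as control.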
# ELG1 DNA repair: blocks ELG1-dependent DNA repair in HEK293T cells; HEK293T ELG1-luciferase reporter, luminescence, 16 h; DNA damage induced by 5-fluorouridine; actives 2.3% (n = 330,000); Potency, µM (top dose mostly 46.1 µM), inactives show at the top dose activity change, negative = inhibition, hits mostly inhibitors; AID 504467; also: % is scaled to controls: 0 for no effect and ±100 for the full control effect; nearly all actives have a fitted effect of over 55% in size
#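 Luminescence from the luciferase reporter, measured 30 min after ONE-Glo reagent at room temperature, was the read-out. Beforehand, 2,000 cells per well were exposed for 16 hr at 37 °C to 5-fluorouridine together with compound or vehicle.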
# ELG1 genotox: genotoxicity induction in ELG1-luciferase HEK293T cells. Potency, µM (highest dose often 46 µM), for the others: at the highest dose activity change, positive = activation, actives largely listed as activators. actives 1.3% (n = 330,000). HEK293T ELG1-luciferase reporter, luminescence, 16 h. AID 504466; also: % of control where 0% means no effect; nearly all actives have a fitted effect of over 60% in size
#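 ELG1-luciferase HEK293T cells, 2,000/well; compound pinned in; 16 hr, 37 °C, 5% CO2; ONE-Glo, 30 min RT; luminescence on CCD imager.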
# * hit, by the source's call; ? = inconclusive; / = not tested or not shown; [ ] = another dose, or the depositor's remark. Calls follow the shape of the dose curve; as a rule, active = well fitted curve in the direction sought with a large enough effect; inconclusive = small, poorly fitted or top-dose-only effect, or another doubt; inactive = no such curve, though single readings can be large; an effect the other way counts as inactive or inconclusive. Potency is read from the fitted curve at half-maximal effect.
SMILES,FLuc counter,Rab9 promoter act,NPC1 prom act,SMN2 splice up,ELG1 DNA repair,ELG1 genotox
Cc1cc(C)cc(C(=O)n2nc(C)c(S(=O)(=O)N3CCOCC3)c2C)c1,-1%,/,/,/,/,/
Cc1nc2nc(SCC(=O)NCCc3ccc(Cl)cc3)nn2c(C)c1Cc1ccccc1,-16%,/,/,-24%,/,/
O=[N+]([O-])c1cccnc1Oc1ccc(OCc2ccccc2)cc1,17µM*,?,?,/,?,?
COc1cc(/C=N/NC(=O)c2cccc(NC(=O)c3ccccc3)c2)ccc1O,9.5µM*,20%,16%,/,-21%,-8%
O=C(N/C=C/c1ccco1)OCc1ccccc1,11µM*,3.5µM*,?,13µM*,?,?
O=C(O)c1cccc(-n2cc(-c3cccc(C(F)(F)F)c3)cn2)c1,1.2µM*,0.35µM*,0.32µM*,/,?,?
O=C(Nc1cccc(-c2nnco2)c1)c1cccs1,-27%,0%,3%,/,?,-1%
CC(=O)Nc1ccc(C(=O)NCCc2ccccc2)cc1,?,?,?,16µM*,?,?
CCCN1CCc2c(sc(NC(=O)c3ccc(S(=O)(=O)N(C)c4ccccc4)cc3)c2C(=O)NC)C1,0%,-6%,-1%,/,23µM*,-18%
Cc1nc(NCc2ccccc2)c2nc(-c3ccccc3)n(CCN3CCCCC3)c2n1,/,/,/,-36%,/,/
COc1ccc(N=CC2=C(O)c3ccccc3C2=O)cc1,0.15µM*,0.32µM*,0.71µM*,4µM*,?,?
Cc1cccc(C(=O)Nc2ccn(C)n2)c1,?,2.5µM*,?,/,?,?
COc1ccc(NC(=O)/C(=C/c2ccc3c(c2)OCO3)NC(C)=O)cc1,0%,0%,-1%,26%,23%,1%
COc1ccccc1/C=N/NC(=O)c1cc2c(OC)c(OC)ccc2[nH]1,13µM*,-2%,-9%,/,-13%,1%
O=C(N/N=C/c1cccc(Br)c1)c1ccc(Cn2cc(Br)cn2)o1,13µM*,-3%,2%,-16%,?,2%
O=C(c1ccc2c3n(nc2c1)-c1ccccc1CO3)N1CCOCC1,4.8µM*,1µM*,1.6µM*,/,?,?
CN(C)c1ccc(/C=C(\C#N)C(=O)c2ccccc2)cc1,0.43µM*,0%,-3%,/,-2%,7%
CS(=O)(=O)N1CCN(C(=O)c2cc(-c3cccnc3)nc3ccc(Br)cc23)CC1,-13%,1%,-2%,-9%,?,-5%
COc1ccc(F)cc1S(=O)(=O)Nc1cccc(-c2ccc(N3CCCCCC3)nn2)c1,9.5µM*,/,/,/,/,/
O=Cc1ccc(OCC(=O)N2CCc3ccccc32)c(Br)c1,7.6µM*,19%,6%,/,?,?
O=C(OCC(=O)N1CCC(Cc2ccccc2)CC1)c1ccccc1,12µM*,?,-14%,-6%,17%,6%
CCCCc1nnc(SCc2cc(=O)c3cc(F)ccc3[nH]2)n1C,0%,/,/,/,/,/
Cc1ccc(C(=O)NCC(c2ccc(F)cc2)N2CCOCC2)s1 (centres undefined),/,/,/,/,?,-1%
COc1ccc(-c2csc3ncnc(N4CCN(c5cccc(C)c5C)CC4)c23)cc1,-2%,3%,-2%,/,?,-4%
COc1ccc(-c2csc3ncnc(N4CCN(C(=O)c5ccco5)CC4)c23)cc1,0%,-7%,-5%,/,7.3µM*,-9%
SMILES,FLuc counter,Rab9 promoter act,NPC1 prom act,SMN2 splice up,ELG1 DNA repair,ELG1 genotox
CCc1ccc(-n2nc(CO)c(C(=O)NCc3ccccn3)n2)cc1,?,/,/,-26%,/,/
O=S(=O)(Nc1ccc(-c2nc3cccnc3s2)cc1)c1ccc(Cl)s1,19µM*,?,?,13µM*,?,8.2µM*
CCOC(=O)/C(C#N)=C\c1cc(C)n(-c2ccccc2)c1C,0.43µM*,1.8µM*,1.6µM*,-66%,?,?
CCCC(=O)Oc1c(Sc2ccc(Cl)cc2)c(C)nn1-c1ccccc1,11µM*,/,/,-4%,/,/
Cc1noc(C)c1S(=O)(=O)NCCc1csc2nc(-c3ccc(F)cc3)nn12,-14%,/,/,/,/,/
Cc1cccc(NC(=O)C2CCN(c3nnc(-n4c(C)ccc4C)s3)CC2)c1C,-4%,/,/,7%,/,/
CCOC(=O)c1sc(NC(=S)NC(=O)C2CCCC2)cc1C,-10%,10%,17%,/,24%,-1%
COc1cc(C2Nc3cc(Cl)c(S(N)(=O)=O)cc3S(=O)(=O)N2)cc(OC)c1OC (centres undefined),2%,-5%,-1%,-12%,17%,2%
O=C(N/N=C/c1ccco1)c1cccc(N2CCCC2=O)c1,19µM*,22%,12%,?,?,18%
CC(C)C(NC(=S)Nc1ccccc1)C(=O)O (centres undefined),4%,-1%,1%,3.2µM*,9%,-1%
Cc1ccc2nc(NC(=O)C3CCCN(S(=O)(=O)c4cccc5nsnc45)C3)sc2c1 (centres undefined),?,7%,2%,-8%,18µM*,-8%
CCOC(=O)c1c(C)[nH]c(C)c1S(=O)(=O)NCC(=O)Nc1ccc(CC)cc1,7%,/,/,/,/,/
O=C(COc1ccc(F)cc1Br)N1CCc2ccccc21,0.76µM*,0.63µM*,2.8µM*,11µM*,?,1.6µM*
Cc1nc2c(C(=O)NCc3ccccc3Cl)c[nH]n2c(=O)c1Cc1cccc(Cl)c1,?,/,/,0%,/,/
CCc1nnc(NC(=O)CSc2nc3c([nH]c4ccccc43)c(=O)n2-c2ccc(Cl)cc2)s1,3%,/,/,/,/,/
COC(=O)c1cc2oc3ccccc3c2n1CC(=O)Nc1ccc(C)c(F)c1,3%,/,/,-3%,/,/
COc1ccccc1NC(=O)Cn1c(=O)n(-c2ccc(C)cc2)c(=O)c2c1cnn2C,0%,/,/,-13%,/,/

# Compound activity as filed in PubChem.
